Source: PubChem BioAssay (National Center for Advancing Translational Sciences (NCATS))
Cycloheximide cs = counter-screen hit for Shiga toxin inhibitors, cycloheximide; cell reporter, cycloheximide protein synthesis inhibition counterscreen; max response, %; 12% of 300,000 active; in the data active = max response mostly above about 13%, no sharp cut-off; inactive = mostly below about 14%; note: read at 38.3 µM for the half of the compounds with a filed dose; 0% is about no effect
MARV entry inh = blocks Marburg virus binding to or entry into cells | 1.8% of 300,000 active | Marburg virus pseudotyped entry inhibition, cell reporter | AID 540276 | Potency, µM (titrated, usually from 37.8 µM), for the others: at the top dose activity change, negative = inhibition, most hits filed as inhibitors; calls by dose curve; tested in HEK293 cells; note: potency is the fitted concentration of half-maximal effect; % is set by controls: 0 for no effect and ±100 for the full control effect
Pf growth 48h = inhibits P. falciparum growth in the first generation, 48 h. P. falciparum luciferase growth in erythrocytes, 48 h. Potency, µM (highest dose often 28.7 µM), inactives show top-dose activity change, negative = inhibition, usual class: inhibitors. 5.9% of 310,000 active. AID 504832; note: potency is the fitted concentration of half-maximal effect; % is set by controls: 0 for no effect and ±100 for the full control effect
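Erythrocytes infected with P. falciparum carrying an integrated firefly luciferase reporter (2% hematocrit, 0.1% parasitemia final) were exposed to compounds in RPMI 1640 with 0.5% Albumax at 37 C, 5% CO2. Growth inhibition was scored as reduced luminescence.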
Pf growth 96h = P. falciparum growth inhibition at 96 hour, primary screen for plastid delayed-death inhibitors; P. falciparum luciferase reporter growth, 96 h; Potency, µM (doses to about 28.7 µM), inactives show top-dose activity change, negative = inhibition, actives largely listed as inhibitors; 6.9% of 320,000 active; AID 504834; note: potency is the fitted concentration of half-maximal effect; % is set by controls: 0 for no effect and ±100 for the full control effect
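Two-generation exposure (96 h) targets delayed-death phenotype. Reporter parasites carrying integrated firefly luciferase, in red cells at 2% hematocrit and 0.05% parasitemia final, kept at 37 C, 5% CO2; luminescence loss indicates inhibition.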
Shiga inhibitor = blocks Shiga toxin action in Vero cells | inhibition, % at 38.7 µM | AID 2315 | Vero cells, Shiga toxin protein synthesis inhibition reporter | 9.2% of 290,000 active; in the data active = inhibition mostly above about 28%, no sharp cut-off; inactive = mostly below about 43%; note: 0% is about no effect
LASV entry inh = Lassa virus entry inhibition. Lassa virus pseudotype entry inhibition, cell reporter. Potency, µM (top dose mostly 37.9 µM), inactives show at the highest dose activity change, negative = inhibition, usual class: inhibitors. 1.2% of 300,000 active. AID 540256; calls by dose curve; tested in HEK293 cells; note: potency is the fitted concentration of half-maximal effect; % is set by controls: 0 for no effect and ±100 for the full control effect; nearly all actives have a fitted effect of over 50% in size
The depositor's hits bear a star; i = inactive; ? = inconclusive; · = no result shown; + = active, no number; [ ] = remark or other dose. Hits are enriched below; roughly 19% of the tested compounds scored in any of these assays. Unless noted, calls come from the whole dose curve; as a rule, active = well fitted inhibition curve with a large enough effect; inconclusive = small, poorly fitted or top-dose-only effect, or another doubt; inactive = no such curve, though single readings can be large or run the other way.

SMILES	Cycloheximide cs	MARV entry inh	Pf growth 48h	Pf growth 96h	Shiga inhibitor	LASV entry inh
CN(C(=O)c1ccccc1Cl)C1CCCCC1	13*	-2%	-6%	·	-2	-2%
CSC1=C(C#N)C(c2ccc(C)s2)CC(=O)N1 (stereo not drawn)	-2	0%	12%	2.3µM*	-21	3%
CC(C)C(=O)N1CCC2(CC1)Oc1ccc(Cl)cc1C(=O)C21CC(c2cccnc2)=NO1 (stereo not drawn)	-6	·	?	?	-5	·
CCC(COC)NCc1cn(-c2ccc(OC)cc2)nc1-c1cccc(F)c1 (stereo not drawn)	-2	10µM*	12µM*	?	9	?
O=c1[nH]c(CSc2nnc(-c3cccnc3)n2C2CCCCC2)nc2ccccc12	-4	-14%	2%	·	-6	-14%
COc1ccc(-c2cc(-c3ccc(OC)cc3)[nH]n2)cc1	35*	?	·	-15%	40	-2%
CCOC(=O)c1cnc2ccc(OC)cc2c1Nc1ccc(N2CCN(C)CC2)cc1	-1	?	1.7µM*	0.93µM*	3	-2%
Cc1nn(Cc2ccccc2)c(Cl)c1/C=N/NC(=O)CNc1cccc(C(F)(F)F)c1	-1	0%	?	12µM*	-7	?
C/C(N)=C(/C#N)C(=O)CSc1nnc(Nc2ccccc2)s1	42*	?	63%	7%	139*	?
CC(C)(C)c1ccc(-c2csc(NNC3=NCCCCC3)n2)cc1	20*	?	10µM*	·	30	?
CCOC(=O)C1CCCN(C(=O)c2cc(-c3ccc(C)cc3)on2)C1 (stereo not drawn)	58*	-28%	83%	-96%	113*	?
FC(F)(F)COc1ccc(-c2nnc(SCc3c(Cl)cccc3Cl)o2)cn1	0	-9%	-3%	-6%	11	-37%
Cc1cc(=O)oc2c1c(C)nn2-c1ccc(Br)cc1	1	?	-28%	2.9µM*	-8	10%
O=C(Nc1ccc(Cl)cc1)c1ccc(OCC2CCCO2)cc1 (stereo not drawn)	42*	?	196%	i	95*	?
C#CCOCCOCCOCCNc1nc(N2CCN(C(=O)Cn3cc(CCO)nn3)CC2)nc(N2CCN(C(=O)[C@H]([C@@H](C)O)n3cc(CCCCN)nn3)CC2)n1	-4	17%	17%	-7%	-17	2%
CC1CCN(c2nc3ccc(C(=O)NCCc4ccc(S(N)(=O)=O)cc4)cc3s2)CC1	·	1%[46.1 µM]	·	·	·	28%[46.1 µM]
CC(C)CCNC(=O)CSc1nc2ccccc2s1	8	-1%[46.1 µM]	58%	113%	4	7%[46.1 µM]
CCC1=NN2C(=N)/C(=C\c3cccn3-c3ccc(C)cc3C)C(=O)N=C2S1	-1	·	?	-22%	-5	·
Cc1ccccc1C(=O)OC(C)CN1CCOCC1 (stereo not drawn)	10	·	10%	-24%	27	·
Cc1ccc(C)c(CN2C(=O)CSc3ccc(C(=O)NCCN4CCOCC4)cc32)c1	3	?	0%	?	-9	·
Nc1cccc(NC(=O)c2cccs2)c1	15*	9%	17%	25%	20	-20%
CC(=O)N1[C@H](Cc2ccccc2)C=C[C@]1(C)C(=O)NCCN1CCOCC1	11*	·	5%	?	23	·
CC1CCCC(C)N1C(=O)c1cc(-c2cccs2)on1 (stereo not drawn)	26*	12%	-54%	-6%	70*	50%[14.3 µM]
CC1(CCc2ccccc2)NC(=O)N(CC(=O)Nc2ccccc2C#N)C1=O (stereo not drawn)	·	15%	-2%	12%	·	11%
O=C1/C(=C/c2cccs2)SC(=S)N1N1CCOCC1	5	-7%[46.1 µM]	103%	101%	-2	14%[46.1 µM]
SMILES	Cycloheximide cs	MARV entry inh	Pf growth 48h	Pf growth 96h	Shiga inhibitor	LASV entry inh
COC(=O)c1ccc(SCc2cnc(Cl)s2)cc1	30*	22%	30%	7%	130*	-1%
O=C(COc1ccc(Br)cc1Cl)Nn1cnnc1	-6	27%[46.1 µM]	-4%	15%	-4	20%
Cc1cc(C(=O)NC2CCCN(Cc3ccc(Cl)cc3)C2)no1 (stereo not drawn)	13	·	0%	?	-4	·
COc1cccc(C(=O)NCC(c2ccc(N(C)C)cc2)N2CCc3ccccc32)c1OC (stereo not drawn)	·	·	·	·	·	-12%[46.1 µM]
C/C(=N\NC(=S)Nc1ccc(C)cc1)c1cccc(N)c1	17	21%[46.1 µM]	?	-20%	54*	-11%
Clc1ccccc1-c1nc(-c2ccc(Br)o2)no1	37*	·	7%	?	129*	·
Cc1c(N/N=C(\C#N)C(=O)c2ccccc2)c(=O)n(-c2ccccc2)n1C	-1	11µM*	1.7µM*	?	-3	?
CC(C)(Oc1ccc(Cl)cc1)C(=O)NC1CCSC1=O (stereo not drawn)	-3	-1%	13%	·	-12	25%
COC(=O)c1ccccc1N1CCS(=O)(=O)CC1	-2	?	9%	15%	19	6%[46.1 µM]
C=CCNC(=O)c1onc(CSc2cc(C)ccc2C)c1C(=O)O	0	·	3%	103%	-3	·
COc1cccc(-c2csc(N3CCN(C(=S)Nc4ccccc4Cl)CC3)n2)c1	8	-2%	13µM*	?	20	?
CCn1cnc2cc(NCc3ccc(Cl)cc3)ccc21	41*	?	36%	-2%	119*	?
CC(C)CCNC(=O)c1cc2c(=O)n3ccccc3nc2s1	20*	?	43%	1%	41*	?
Cc1cc(C)c2c(N)c(C(=O)NC3CCCC3)sc2n1	20*	10%[46.1 µM]	15%	6%	70*	-27%
CSc1ccccc1-c1nc(-c2ccncc2)no1	57*	?	·	-26%	82*	?
O=C(NC1CCCCC1)C(c1ccncc1)N(Cc1ccc(F)cc1)C(=O)c1ccccn1 (stereo not drawn)	4	·	-15%	-15%	16	·
O=C(c1sc2ccccc2c1Cl)N1CCC2(CC1)OCCO2	12*	21%	26%	-3%	17	-7%
Cc1cccc(NC(=O)CSCC(=O)N=c2sccn2C)c1	·	?	-4%	6%	·	3%
CCC(=O)Nc1cc(-c2nn(C)c(=O)c3ccccc23)ccc1N1CCCCC1	-3	?	5.2µM*	75%	-3	?
O=C(Nc1ccc(S(=O)(=O)NCc2ccccc2)cc1)C1CCCCC1	-1	-3%	-13%	12µM*	15	0%
Cc1ccc(NC2=NCC(=O)N2Cc2ccc3c(c2)OCO3)c(C)c1	-3	-32%[46.1 µM]	4%	35%	0	22%
COc1cc(OC)c(C(=O)OCC(=O)c2cc(C)n(CC3CCCO3)c2C)cc1OC (stereo not drawn)	20	?	-1%	97%	9	9%
